Data taken from PubChem BioAssay AID504332 (National Center for Advancing Translational Sciences (NCATS), 2011).
Where “and” joins values, the source holds several entries; their conditions need not be identical. Equal entries are not always repeated. Hit rate of the full screen: of about 350,000 compounds, about 31,000 (8.9%) were called active. Another 15% or so got no clear call; they are omitted. Calls come from the whole dose curve; as a rule, active = well fitted inhibition curve with a large enough effect; inconclusive = small, poorly fitted or top-dose-only effect; inactive = no such curve, though single readings can be large or run the other way. For the sample, actives were picked, then their nearest neighbours and some compounds at random. Where a structure was tested more than once in an assay, its records may differ in their call.

These molecules were tested against Histone-lysine N-methyltransferase EHMT2 (Homo sapiens) (UniProt Q96KQ7) (assay: qHTS Assay for Inhibitors of Histone Lysine Methyltransferase G9a). Settings: G9a H3K9 monomethylation, AlphaScreen, 2 h; series mostly up to 59 µM; activity, negative = inhibition: at the top concentration.
Sequence of Histone-lysine N-methyltransferase EHMT2 (Homo sapiens) (Q96KQ7 913-1193 limits assumed): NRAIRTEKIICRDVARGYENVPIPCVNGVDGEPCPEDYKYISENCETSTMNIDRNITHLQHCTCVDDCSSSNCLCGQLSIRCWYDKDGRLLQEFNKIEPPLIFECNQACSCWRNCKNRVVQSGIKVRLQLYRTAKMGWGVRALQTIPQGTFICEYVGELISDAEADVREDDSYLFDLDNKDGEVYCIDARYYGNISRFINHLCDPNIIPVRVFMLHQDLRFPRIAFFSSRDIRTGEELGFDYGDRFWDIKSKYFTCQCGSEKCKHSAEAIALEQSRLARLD
Procedure, shortened: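 AlphaScreen detection with an anti-monomethyl H3K9 antibody quantified product after a 2 h room-temperature reaction containing 500 nM biotinylated H3K9 peptide, 20 µM SAM and 20 nM enzyme, which had been preincubated 15 min with compound.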
% is set by controls: 0 for no effect and ±100 for the full control effect; potency is the fitted concentration of half-maximal effect.
Note: nearly all actives have a fitted effect of over 75% in size.

Compound	activity, negative = inhibition	Potency
O=C(Cc1ccc(Cl)cc1)Nc1ccc2nn(-c3ccc(Cl)cc3)nc2c1	-2.72% (inactive)	–
O=S(=O)(c1ccc(SCc2ccccc2)nc1)N1CCCCCC1	-5.2% [at 12.7 µM] (inactive)	–
Cc1ccc2nc3c(cc(C(=O)NC4CCCCC4)c(=N)n3C(C)C)c(=O)n2c1	3.7% (inactive)	–
Cc1cccc(C)c1NC(=O)CSc1ccc([N+](=O)[O-])cn1	-14.7% (inactive)	–
O=C(c1ccccc1)N1CCN(c2ccc([N+](=O)[O-])c(NCc3ccco3)c2)CC1	44.5% [at 0.501 µM] (inactive)	–
CCCC1=Nc2cc(C(=O)NCCN3CCCC3)ccc2Sc2ccccc21	–	79.4 µM (active)
Cc1cccc(NC(=O)CN2CCCN(S(=O)(=O)c3ccc(Br)s3)CC2)c1	–	39.8 µM (active)
O=C(Cc1ccc(-n2c(=O)[nH]c3ccccc3c2=O)cc1)N1CCN(c2cccc(Cl)c2)CC1	-10.6% [at 12.7 µM] (inactive)	–
CC(=O)N/N=C/c1cc2c(cc1[N+](=O)[O-])OCO2	1.79% [at 102 µM] (inactive)	–
O=C1CCN(C(=S)NCCc2ccccc2)CC1	-0.505% [at 102 µM] (inactive)	–
CCc1ccc(C2C(C(=O)Nc3ccccc3)=C(C)Nc3c(C(=O)Nc4ccc(C)cc4)cnn32)cc1 (stereo not given)	-3.94% (inactive)	–
CCOc1ccc(Nc2nc(Cl)nc(N3CCN(c4ccc(OC)cc4)CC3)n2)cc1	–	12.6 µM (active)
CCN1C(=O)[C@H]2[C@@H](c3ccc(C)cc3)N3C(=O)N(c4cccc(Br)c4)C(=O)[C@@]3(CC)[C@H]2C1=O	-0.448% [at 2.33 µM] (inactive)	–
COc1cc(F)c(C2=CC(=O)CC(C)(C)C2)cc1F	-4.97% [at 0.501 µM] (inactive)	–
CC(C)c1ccc(S(=O)(=O)N2CCN(C(=O)CN3C(=O)NC(C)(c4ccccc4)C3=O)CC2)cc1 (stereo not given)	0.311% [at 102 µM] (inactive)	–
CC1=C(C/C=C(\C)CCCC(C)CCCC(C)CCCC(C)C)C(=O)c2ccccc2C1=O (stereo not given)	–	inactive and 14.1 µM (active)
O=C(CSc1nc(=O)n(Cc2cccnc2)c2c1CCC2)Nc1ccc(F)cc1F	11.7% (inactive)	–
CC(=O)N1CCN(C(=O)c2cc(-c3ccc(Cl)s3)nc3ccccc23)CC1	1.51% [at 102 µM] (inactive)	–
COc1ccc(-c2noc(-c3ccc(N4CCN(c5ccccc5)CC4)c([N+](=O)[O-])c3)n2)cc1OC	-34.5% (inactive)	–
Cc1ccc2nc(/C(C#N)=C/c3ccccc3F)[nH]c2c1	4.4% (inactive)	–
CC(=O)Nc1ccc(NC(=O)CSc2nnc3c4cc(Br)ccc4n(C)c3n2)cc1	2.98% (inactive)	–
COc1ccc(N2CCN(S(=O)(=O)c3ccc4c(c3)NC(=O)C(C)C(=O)N4)CC2)cc1 (stereo not given)	-7.4% [at 102 µM] (inactive)	–
COc1cc(NC(=O)c2nc3ccccc3nc2C)cc(OC)c1OC	-32.1% (inactive)	–
CCN1CCN(c2cc(C)c3cc(NC(=O)c4cc(Cl)ccc4OC)ccc3n2)CC1	-24.6% (inactive)	–
CC(=O)N1CCc2cc(S(=O)(=O)NC(Cc3ccccc3)C(=O)NCc3ccc(C)cc3)ccc21 (stereo not given)	-7.19% (inactive)	–
